Screening results: PubChem, The Scripps Research Institute Molecular Screening Center
Rows were chosen to be rich in hits. Some 1.8% of all compounds tested hit in one or more screens of this group.
LYPLA2 counter = LYPLA2 (human) inhibition in PME1 counter-screen | O95372 | recombinant LYPLA2, FP-Rh probe fluorescence polarization | inhibition, % at 5.9 µM | 320,000 tested, 0.38% active | AID 2177;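 active = inhibition above the screen-wide mean plus 3 SD, limit set per campaign, cut at about 26% in these data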;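 also: 0% = LYPLA2 with DMSO and 100% = wells lacking LYPLA2 enzyme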
Target sequence (O95372 whole entry, looked up): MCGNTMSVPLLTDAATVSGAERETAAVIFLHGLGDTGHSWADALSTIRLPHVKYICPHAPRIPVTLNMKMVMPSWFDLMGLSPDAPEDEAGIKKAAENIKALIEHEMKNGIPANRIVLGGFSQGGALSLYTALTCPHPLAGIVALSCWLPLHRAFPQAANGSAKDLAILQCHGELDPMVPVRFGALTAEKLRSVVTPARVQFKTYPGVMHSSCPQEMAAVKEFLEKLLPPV
PME-1 inh = PME-1 (human) inhibition. 320,000 tested, 0.53% active. inhibition, % at 5.9 µM. recombinant PME-1, FP-Rh probe fluorescence polarization;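 active = inhibition above the campaign mean of all compounds plus 3 SD, cut at about 26% in these data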;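 also: competitive labeling of PME-1 active site by serine hydrolase directed probe; 0% = PME-1 with DMSO and 100% = wells lacking PME-1 enzyme; inhibitors block probe labeling so polarization falls and inhibition rises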
LYPLA1 inh = blocks human lysophospholipase 1, a PME1 counter-screen; recombinant LYPLA1, FP-Rh probe fluorescence polarization; inhibition, % at 5.9 µM; AID 2174; O75608; 320,000 tested, 0.16% active;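 active = inhibition above the mean of all tested compounds plus 3 SD, set per campaign, cut at about 14% in these data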;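 also: inhibitors block serine hydrolase probe labeling of LYPLA1 so polarization falls; 0% = enzyme with DMSO and 100% = wells lacking LYPLA1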
Target sequence (O75608 whole entry, looked up): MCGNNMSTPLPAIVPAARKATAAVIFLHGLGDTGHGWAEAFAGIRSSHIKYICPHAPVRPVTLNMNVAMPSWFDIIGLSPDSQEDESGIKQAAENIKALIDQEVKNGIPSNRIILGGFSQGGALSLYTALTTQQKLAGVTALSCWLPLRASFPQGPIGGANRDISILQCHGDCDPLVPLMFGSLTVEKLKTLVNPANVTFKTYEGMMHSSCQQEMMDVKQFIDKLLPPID
GSTO1 counter = blocks human GSTO1 in RBBP9 counter-screen; P78417; recombinant GSTO1, activity-based probe fluorescence polarization; inhibition, % at 5.96 µM; 300,000 tested, 1.1% active;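 active = inhibition above the campaign mean inhibition plus 3 SD, cut at about 35% in these data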;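 also: 0% = GSTO1-1 with DMSO and 100% = wells lacking GSTO1-1 enzyme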
Target sequence (P78417 whole entry, looked up): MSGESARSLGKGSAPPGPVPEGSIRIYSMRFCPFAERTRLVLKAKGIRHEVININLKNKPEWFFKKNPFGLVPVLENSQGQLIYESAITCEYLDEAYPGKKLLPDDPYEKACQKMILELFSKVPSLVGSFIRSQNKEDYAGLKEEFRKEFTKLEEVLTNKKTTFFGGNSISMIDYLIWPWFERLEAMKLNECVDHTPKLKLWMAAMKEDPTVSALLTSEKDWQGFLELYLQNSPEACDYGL
PAD4 inh = PAD4 (human) enzyme inhibition. recombinant PAD4, RCA probe fluorescence polarization. inhibition, % at 6.36 µM. 330,000 tested, 0.41% active;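 active = percent inhibition above a cutoff equal to the mean of all tested compounds plus 3 SD, cut at about 15% in these data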;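 also: 0% = PAD4 with RCA probe and DMSO and 100% = probe without PAD4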
Fam108B inh = Fam108B inhibition, counter-screen for RBBP9 inhibitors; recombinant Fam108B, FP-Rh probe fluorescence polarization; inhibition, % at 9.51 µM; AID 1947; 300,000 tested, 0.33% active;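 active = inhibition above the screen mean inhibition plus 3 SD, computed separately per campaign, cut at about 18% in these data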;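 also: inhibitors lower polarization as less probe binds the enzyme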
Fam108b confirm = Fam108b (mouse) hydrolase inhibition, confirmation assay | shares compounds with Fam108B inh | recombinant Fam108b, FP-Rh probe fluorescence polarization | inhibition, % at 9.51 µM | 930 tested, 44% active | AID 1978;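 active = inhibition above a limit from the primary screen, the mean over all compounds plus 3 SD, cut at about 19% in these data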;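 also: 0% = median of active Fam108b wells and 100% = catalytically dead S170A mutant; inhibitors free the probe so polarization falls as inhibition rises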
Fam108b ABPP HTS = mouse ABHD17B inhibition | inhibition, % at 20 µM | shares compounds with Fam108B inh | 260 tested, 44% active | recombinant Fam108b, gel-based ABPP, fluorophosphonate probe; in the data active = inhibition above about 40%
An asterisk follows results filed as active; nt = no result given.

SMILES	LYPLA2 counter	PME-1 inh	LYPLA1 inh	GSTO1 counter	PAD4 inh	Fam108B inh	Fam108b confirm	others
O=C(CCCSc1ccccc1)Nc1nc(-c2ccco2)c(-c2ccco2)s1	6.8	33.0*	-9.8	-8.8	-17.5	47.2*	32.2*	Fam108b ABPP HTS=75.0*
CS(=O)(=O)c1nc2c(cc1C#N)CCCC2	-5.3	-6.3	-0.7	-0.9	-5.4	-7.2	nt
Cc1ccc(C)c(NC(=O)CN(C)C(=O)c2cc3ccccc3oc2=O)c1	nt	nt	nt	nt	-1.6	nt	nt
O=C(NC(=S)NNC(=O)c1ccccc1O)c1cccc([N+](=O)[O-])c1	-3.4	4.7	-3.4	7.1	-0.1	19.3*	10.1
Cc1ccnc(N=Cc2nc(-c3ccccc3Br)oc2O)c1	9.6	-7.1	5.2	3.1	-1.5	22.3*	80.3*	Fam108b ABPP HTS=75.0*
COc1cc(OC)cc(C(=O)Oc2ccc(/C=N/Nc3nc4ccccc4s3)cc2OC)c1	-1.1	30.9*	-4.0	0.0	-3.2	25.8*	11.6
CCCN(CC(=O)Nc1ccccc1C)C(=O)COc1c(C)cccc1C	3.0	0.1	-1.3	nt	-0.3	nt	nt
CC(=O)c1ccc(Nc2c([N+](=O)[O-])ccc3nonc23)cc1	0.7	1.1	1.6	17.3	-0.5	-1.5	nt
O=C(CN1CCCc2ccccc21)N/N=C/c1c(O)ccc2ccccc12	-1.0	31.1*	-12.3	-6.3	-1.9	42.6*	16.2
COc1ccccc1C1c2ccc3ccccc3c2Oc2ncn(CCCO)c(=N)c21 (configuration not stated)	-8.2	-4.4	-3.1	-12.2	-7.3	-5.3	nt
C/C(=N\Nc1ccc(S(=O)(=O)Nc2ccc(Cl)cc2)cc1[N+](=O)[O-])c1ccc(N2CCOCC2)cc1	1.2	2.3	-1.6	-1.8	-2.1	34.6*	5.4
COc1ccc(OC)c(/C=C2\SC(=S)N(C(C(=O)O)c3ccccc3)C2=O)c1 (configuration not stated)	-0.3	1.9	0.2	-3.3	-3.2	-0.3	nt
O=S(=O)(c1c(F)cccc1F)N1CCN(C(=S)NCc2ccc3c(c2)OCO3)CC1	3.2	8.2	2.2	17.9	1.4	24.9*	16.8
CCOc1cc(/C=C2\C(=O)N(c3ccc(C(N)=O)cc3)N=C2C)ccc1OC(=O)c1cccs1	15.2	8.7	0.6	72.6*	26.9*	19.8*	8.5
Cc1nnc(N/N=C/c2ccc([N+](=O)[O-])cc2)n1N	-0.9	-0.6	0.6	-0.8	5.3	3.5	nt
COc1cc(/C=N/Nc2nc3c(c(=O)n(C)c(=O)n3C)n2Cc2ccccc2)ccc1OC(=O)c1ccco1	4.9	39.2*	-9.6	1.9	-0.1	19.5*	-9.8
CCOCc1cnc(C)nc1NCC(=O)c1c(C)[nH]c2ccccc12	-1.7	-2.2	2.5	8.3	1.7	57.2*	5.0
CN(CC(=O)O/N=C(\N)c1cccc([N+](=O)[O-])c1)S(=O)(=O)c1ccccc1	-2.1	8.0	-4.7	7.8	-4.4	1.2	nt
O=C(O)CC(C(=O)O)N1C(=O)/C(=C/C=C/c2ccco2)SC1=S (configuration not stated)	-9.5	-33.7	-4.4	36.7*	-4.1	34.1*	4.4
Cn1c2ccccc2c2cc(C=NNC(=O)c3cc(O)ccc3O)ccc21	nt	nt	nt	nt	nt	nt	nt	Fam108b ABPP HTS=85.0*
COc1ccccc1C(=O)NNC(=O)c1ccc(Br)o1	2.9	2.4	0.8	-0.5	2.2	-2.2	nt
COc1ccc(/C=N/NC(=O)c2ccc(O)cc2)cc1CN1CCCc2ccccc21	-4.3	26.9*	-2.0	-20.2	1.8	27.5*	33.3*
COc1ccc(CCn2c(N)c(C(=O)NCc3ccco3)c3nc4ccccc4nc32)cc1	-9.1	16.5	-6.4	4.3	-6.8	3.0	nt
Cc1nnc(SCC(=O)c2c[nH]c3ccccc23)n1C1CC1	4.7	-1.6	0.1	nt	1.3	nt	nt
CN1CCN(C(=O)/C(=C/c2cn(S(=O)(=O)N(C)C)c3ccccc23)NC(=O)c2ccccc2F)CC1	-3.2	4.5	-1.1	2.4	-2.2	0.2	nt
SMILES	LYPLA2 counter	PME-1 inh	LYPLA1 inh	GSTO1 counter	PAD4 inh	Fam108B inh	Fam108b confirm	others
O=C1[C@H]2[C@@H](c3ccc(F)cc3)N3C(=O)N(c4ccccc4)C(=O)[C@@]3(Cc3ccccc3)[C@H]2C(=O)N1C1CCCCC1	0.0	-9.3	-2.3	-0.1	-3.9	0.7	nt
Clc1ccc(C2Nc3cccc4cccc(c34)N2)cc1	1.5	18.6	-4.7	35.3*	1.5	27.8*	22.5*
COc1ccc(-n2c(C)cc(C(=O)CN3C(=O)c4ccccc4C3=O)c2C)cc1	15.3	-1.0	-5.0	-7.5	5.0	0.0	nt
Cc1ccn2c(=O)c(C(=O)NC3CCCCC3C)c(O)nc2c1 (configuration not stated)	0.8	1.0	2.5	-4.4	-5.8	-0.7	nt
O=[N+]([O-])c1ccc(N/N=C/c2ccccc2O)cc1	-7.2	44.9*	-15.6	-14.4	-3.5	47.3*	29.6*
COc1ccc(NC(=O)Nc2ccc3c(c2)CC(=O)N([C@H](C)CO)C[C@H](C)[C@H](CN(C)Cc2ccc(C(=O)O)cc2)O3)cc1	nt	nt	nt	nt	0.2	nt	nt
O=C(CNS(=O)(=O)c1ccccc1)OCC(=O)c1c[nH]c2ccccc12	-1.3	-6.4	-2.8	nt	-8.2	nt	nt
CC1=NN(C(N)=S)C(=O)C1N=Nc1cccc(Cl)c1C (configuration not stated)	-3.2	2.7	-0.2	5.1	-7.2	7.4	nt
O=C(N/N=C/c1c[nH]c2ccccc12)c1ccn(Cc2ccc(Cl)cc2Cl)n1	1.2	17.5	-10.5	5.0	-7.3	20.7*	0.5
COC(=O)CC#N	0.8	-5.3	0.9	nt	0.4	nt	nt
O=C(Nc1cccc(-c2csc(Nc3ccc(Cl)cc3)n2)c1)c1cc([N+](=O)[O-])cc(C(F)(F)F)c1	6.2	35.5*	-20.5	-5.3	3.1	58.9*	67.6*	Fam108b ABPP HTS=100.0*
Cc1nnc(C)n1/N=C/c1c(O)ccc2ccccc12	4.0	-0.3	-3.2	32.7	-5.2	2.8	nt
Brc1ccc(C2Nc3cccc4cccc(c34)N2)s1	1.2	33.4*	-7.5	33.9	3.5	42.4*	28.5*
COc1ccccc1CNC(=O)CNC(=O)N1CC(=O)Nc2ccccc21	0.6	4.8	8.9	-4.5	-1.5	1.8	nt
Cc1ccccc1OCC(=O)O/N=C(\N)c1ccncc1	4.8	-3.9	-2.5	-6.8	-3.7	0.0	nt
O=c1oc(-c2cccs2)nc2c1cnn2-c1ccccc1	4.4	1.6	1.7	-6.8	-0.9	20.5*	22.9*
CCOCCCNC(=S)Nc1ccc2nc(N3CCOCC3)cc(C)c2c1	-8.4	3.8	2.8	13.3	-19.9	-2.6	nt
Cc1cccc(C)c1NC(=S)N=Nc1c(O)n(C)c2ccc(S(=O)(=O)N3CCOCC3)cc12	-1.2	-5.2	-2.5	0.7	-4.1	1.8	nt
